Source: PubChem BioAssay AID504832 (National Center for Advancing Translational Sciences (NCATS), 2011)
Screen size: about 310,000 compounds; about 18,000 (5.8%) were called active. Not shown: some 22% with an inconclusive outcome. Calls come from the whole dose curve; as a rule, active = well fitted inhibition curve with a large enough effect; inconclusive = small, poorly fitted or top-dose-only effect, or another doubt; inactive = no such curve, though single readings can be large or run the other way. What follows is part of a selection rich in actives, with near analogues and random picks from the rest.

Experiment: Primary qHTS for delayed death inhibitors of the malarial parasite plastid, 48 hour incubation
Settings: P. falciparum luciferase growth in erythrocytes; series mostly up to 28.7 µM; activity change, negative = inhibition: at the top concentration
Text: The goal of this screen is to discover new antimalarial compounds that act by inhibiting the development of the apicoplast in the malarial parasite Plasmodium falciparum. The biochemical processes that make this organelle essential for erythrocytic stage parasites are not well understood. However, antibiotics such as azithromycin and tetracycline, which target the apicoplast translational machinery, have a potent antimalarial effect.
We have developed a cell-based assay that measures parasite growth based on the expression of an integrated copy of a firefly luciferase reporter. To detect small molecules that cause this "delayed death" phenotype, erythrocytes infected with the luciferase-expressing parasites were incubated with compounds for either one or two generations, corresponding to 48 and 96 hours, respectively. Compounds that inhibit parasite growth in the second generation, but not the first, should be enriched in antimalarials that target the apicoplast. Growth inhibition is detected by a decrease in luciferase activity.
Assay Provider: David Fidock and Eric Ekland, Columbia University
Keywords: NIH Roadmap, MLPCN, MLI, MLSMR, qHTS, NCGC, qHTS, malaria, luciferase, viability
Four microliters of culture medium (RPMI 1640 with 0.5% w/v Albumax (GIBCO), 24 mM sodium bicarbonate and 10 ug/mL gentamycin) were dispensed by a Multi-drop Combi into white solid 1536-well plates (Grenier) and 23 nL compound was added by a pin tool. Four microliters of infected erythrocytes (2% hematocrit, 0.1% parasitemia final concentration) in culture medium were dispensed and the plates incubated for 48 hours at 37 C in 5% CO2. Two microliters of luciferase detection reagent was added and luminescence was detected by a ViewLux (PerkinElmer) reader.
% is set by controls: 0 for no effect and ±100 for the full control effect; potency is the fitted concentration of half-maximal effect.

Compound | Potency | activity change, negative = inhibition
CC(C)CNS(=O)(=O)c1ccc(CCC(=O)NCc2ccc(Cl)cc2)cc1 | – | -15.5% (inactive)
O=C(Cc1ccccc1)Nc1cccc(NC(=O)c2ccccc2)c1 | – | 312% (inactive)
CCCN(CC(=O)Nc1ccccc1C)C(=O)c1ccc2[nH]c3c(c2c1)CC(C)CC3 (stereo not drawn) | 10.4 µM (active) | –
COc1cccc(NC(=O)CN(C)C(=O)CSCc2nc3scc(-c4cccs4)c3c(=O)[nH]2)c1 | – | 2.18% (inactive)
COc1ccccc1C1=CC(=O)C[C@H](c2ccc(F)cc2)C1 | – | -28.2% (inactive)
CN1CCN(S(=O)(=O)c2ccc(N3CCN(c4ccccc4O)CC3)c([N+](=O)[O-])c2)CC1 | 11.7 µM (active) | –
COc1cccc(-c2ccc3c(c2)S(=O)(=O)c2cccc(C(=O)O)c2C3=O)c1OC | – | 22.2% (inactive)
O=C1NCCn2nc3ccccc3c21 | – | 2.57% (inactive)
Cc1ccc2c(c1)C1CN(C)CCC1N2C(=S)Nc1ccc(OC(F)F)cc1 (stereo not drawn) | – | 2.27% (inactive)
Cc1cc(C)c2nc(SCCC#N)nc(C)c2c1 | – | 19.6% (inactive)
Cc1c(C(=O)NNC(=O)c2ccncc2)oc2ccccc12 | – | 2.2% (inactive)
COc1ccc(NS(=O)(=O)c2ccc(F)cc2F)cn1 | – | 38.3% (inactive)
CCOc1ccc(NC(=O)CCC(=O)n2nc(C)cc2C)cc1 | – | 11.4% (inactive)
c1ccc(-n2nnnc2-c2cccnc2)cc1 | – | 31.6% (inactive)
CCOc1ccccc1/C=N/Nc1nc2ccccc2o1 | – | -29.1% (inactive)
CCCn1nc(NC(=O)C(C)C)c2cc3cc(OC)ccc3nc21 | 11.7 µM (active) | –
Cn1c(=O)oc2cc(S(=O)(=O)NCCC(=O)NCc3ccccc3Cl)ccc21 | – | 4.72% (inactive)
Cc1ccc(NC(=O)NC2CCCCC2)cc1S(=O)(=O)N1CCOCC1 | – | -7.23% (inactive)
O=C(Cn1cc(-c2nnnn2-c2ccc(Cl)cc2)c(=O)c2ccccc21)c1ccccc1 | 1.65 µM (active) | –
NC(=O)c1oc2ccccc2c1NC(=O)CS(=O)(=O)c1ccccc1 | – | 37.2% (inactive)
Cc1ccc(C(=O)C[n+]2cc(-c3ccccc3)n3c2CCCCC3)cc1 | 1.85 µM (active) | –
CCOC(=O)c1c(C)[nH]c(C)c1S(=O)(=O)N(C)CC(=O)Nc1ccccc1C | – | -4.45% (inactive)
COc1ccc(Cc2nc3ccc(C(=O)N4CCC(N(C)C)C4)cc3o2)cc1 (stereo not drawn) | – | -3.86% (inactive)
O=C1CSc2ccc(S(=O)(=O)NCc3ccccc3)cc2N1 | – | 18.8% (inactive)
CCCNC(=O)CCc1c(C)nc2c(c(C)nn2-c2ccccc2)c1C | – | -29.5% (inactive)
COc1cccc(CNC(=O)CCC2CCCN(C(=O)c3cc(C)[nH]n3)C2)c1 (stereo not drawn) | inactive | –
CC1=C(C(N)=O)C(c2ccc(Br)cc2)n2ncnc2N1 (stereo not drawn) | – | 5.11% [at 0.00184 µM] (inactive)

Compound | Potency | activity change, negative = inhibition
Cc1ccc(S(=O)(=O)N(C)C)cc1NC(=O)C(C)OC(=O)c1ccc2ccccc2n1 (stereo not drawn) | – | 14.4% (inactive)
COc1cc(-c2n[nH]c(=S)n2Cc2ccccc2)cc(OC)c1OC | – | -6.15% (inactive)
O=C(COc1ccccc1)NCCc1nc2ccccc2[nH]1 | – | 6.88% (inactive)
Cc1cc(Nc2ccc(Br)cc2F)n2ncnc2n1 | – | 21.5% (inactive)
COc1ccc(C(=O)/C=C/c2cccnc2)c(OC)c1 | 11.7 µM (active) | –
COCCn1c(SCC(=O)N2CCCCCC2)nc2c(c1=O)SCC2 | – | -12.2% (inactive)
COc1ccc(N2CCN(S(=O)(=O)c3ccc4c(c3)NC(=O)C(C)C(=O)N4)CC2)cc1 (stereo not drawn) | – | 6.59% (inactive)
CCc1cccc(CC)c1NC(=S)NCc1ccc2[nH]c(C)cc2c1 | 4.65 µM (active) | –
COc1ccc(/C=C/C(=O)Nc2ccc3c(c2)OCCO3)cc1OC | – | 28.1% (inactive)
O=C(NCc1ccccc1)C1CCCN(S(=O)(=O)c2cccs2)C1 (stereo not drawn) | – | 14.9% (inactive)
Cc1ccc(-c2csc(NNC(=O)c3ccccc3)n2)cc1 | 2.33 µM (active) | –
Cc1ccc(-n2c(-c3ccc(Cl)cc3)n[nH]c2=S)cc1 | – | -0.506% (inactive)
Cc1ccc(CN(C)Cc2cc(=O)oc3cc(C)c(Cl)cc23)cc1 | – | -1.04% (inactive)
O=c1c([N+](=O)[O-])cccn1Cc1ccc(F)cc1Cl | 0.37 µM (active) | –
COc1ccccc1C(=O)NCCC(=O)NC1=NCCS1 | – | 13.4% (inactive)
C=CCn1c(CCc2ccc(OC(C)C)cc2)n[nH]c1=S | – | 5.51% (inactive)
C/C(=N\N=C(N)N)c1ccc(Cl)cc1 | 6.57 µM (active) | –
CC(Cc1ccccc1)NCCC(c1ccccc1)c1ccccc1 (stereo not drawn) | 10.4 µM (active) | –
CC(=O)COc1ccc2c(-c3ccccc3)cc(=O)oc2c1 | – | 34.8% (inactive)
COC(=O)c1ccc(NC(=O)CSc2nnc(C3CC3)n2C)cc1 | – | -5.32% (inactive)
O=C(NNC(=O)c1ccc(-n2cncn2)c([N+](=O)[O-])c1)c1ccccc1 | – | -10.8% (inactive)
Cc1ccc(N2CC(C(=O)Nc3cc(Cl)ccc3-n3cncn3)CC2=O)cc1 (stereo not drawn) | – | -22.5% (inactive)
O=C1Nc2ccc(Br)cc2/C1=N/N=C/C1=C(N2CCOCC2)C(=C\c2ccccc2)/CC1 | – | -20.2% (inactive)
CCC(=O)Nc1ccc(Nc2nc(Cl)nc(Nc3ccc(NC(=O)CC)cc3)n2)cc1 | – | 21.1% (inactive)
COCCCC1CCN(C(=O)C2CCC(=O)N(C3CCCCCC3)C2)CC1 (stereo not drawn) | – | -6.84% (inactive)
CCn1cc(/C=C(\NC(=O)c2ccc(C)cc2)C(=O)NCCN2CCOCC2)c2ccccc21 | – | -11.1% (inactive)
